Out of some 220,000 compounds screened, about 910 (0.41%) were called active.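 The calls were made as follows: active = primary inhibition above the hit cutoff, then over 50% inhibition at one or more dose response concentrations (cut at about 23% in these data, passing the limit was not always enough); inconclusive = conflicting primary data, or primary hits not chosen for dose response; inactive = low primary inhibition, or under 50% at every dose.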 The full list was thinned out, with actives kept by preference. Measured potencies and affinities stand elsewhere.

The target of this assay is Aminopeptidase N (Plasmodium falciparum (isolate 3D7)) (UniProt O96935). The assay can be described thus: malaria alanyl aminopeptidase activity blockers – biochemical, fluorogenic H-Leu-NHMec substrate, 1536-well (AID 1445).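 Also: plate controls were DMSO full reaction for no effect and no enzyme background for full effect.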 The following applies: recombinant M1AAP, H-Leu-NHMec fluorogenic kinetic assay; at 30 µM, hits give high values unless noted.
Aminopeptidase N (Plasmodium falciparum (isolate 3D7)), sequence (O96935 whole entry, looked up): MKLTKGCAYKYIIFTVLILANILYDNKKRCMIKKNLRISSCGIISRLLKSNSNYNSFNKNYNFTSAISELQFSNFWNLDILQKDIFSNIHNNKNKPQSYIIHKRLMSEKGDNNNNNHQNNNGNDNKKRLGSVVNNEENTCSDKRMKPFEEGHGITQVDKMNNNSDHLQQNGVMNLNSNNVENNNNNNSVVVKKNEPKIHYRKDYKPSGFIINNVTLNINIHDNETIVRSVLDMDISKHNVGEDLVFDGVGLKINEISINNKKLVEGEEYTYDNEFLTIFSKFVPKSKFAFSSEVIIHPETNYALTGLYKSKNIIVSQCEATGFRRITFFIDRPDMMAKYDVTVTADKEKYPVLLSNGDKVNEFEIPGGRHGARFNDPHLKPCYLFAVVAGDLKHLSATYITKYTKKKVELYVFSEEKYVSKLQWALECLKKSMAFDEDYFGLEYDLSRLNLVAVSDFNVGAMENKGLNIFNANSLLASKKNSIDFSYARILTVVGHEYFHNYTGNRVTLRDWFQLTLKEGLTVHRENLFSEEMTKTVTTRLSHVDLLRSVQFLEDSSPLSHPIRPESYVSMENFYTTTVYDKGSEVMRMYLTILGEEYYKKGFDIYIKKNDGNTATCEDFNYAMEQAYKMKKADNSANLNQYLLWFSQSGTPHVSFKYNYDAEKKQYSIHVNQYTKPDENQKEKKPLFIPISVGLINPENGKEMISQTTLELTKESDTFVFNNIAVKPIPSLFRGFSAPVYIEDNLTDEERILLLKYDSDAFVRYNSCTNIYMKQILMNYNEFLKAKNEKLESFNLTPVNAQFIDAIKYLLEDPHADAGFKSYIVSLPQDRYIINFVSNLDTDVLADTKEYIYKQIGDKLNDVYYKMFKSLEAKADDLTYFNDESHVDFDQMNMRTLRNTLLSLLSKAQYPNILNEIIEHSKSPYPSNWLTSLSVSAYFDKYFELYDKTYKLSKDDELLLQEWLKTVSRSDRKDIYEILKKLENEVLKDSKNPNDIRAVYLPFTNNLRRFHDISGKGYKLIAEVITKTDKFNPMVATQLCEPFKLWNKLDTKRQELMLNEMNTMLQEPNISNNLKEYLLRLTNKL
Take `CC1CN(C(=O)c2cc(S(=O)(=O)N3CCCC3)c(Cl)cc2Cl)CC(C)O1` (configuration not stated): the inhibition is -2.85% (inactive). As for `COc1ccc(/C=N/NC(=O)C(Cc2c[nH]c3ccccc23)NC(=O)OCC(C)C)cc1[N+](=O)[O-]` (configuration not stated), the figure is 3.34% (inactive); as for `O=C1OC(/C(=C\Nc2ccccc2)[N+](=O)[O-])c2ccccc21` (configuration not stated), 7.21% (inactive); as for `O=c1cc2oc3cc(O)c(O)cc3c(-c3ccccc3O)c-2cc1O`, 13.8% (inactive).

On to `CCC1(CC)Cc2ccccc2C(=O)N1`, for which the inhibition was 2.59% (inactive).

Take `Cc1ccc(NC(=O)CCc2c(C)nc3ncnn3c2C)cc1`: the inhibition was 0.77% (inactive). With `CCOc1ccc(S(=O)(=O)Nc2ccc(C(=O)NN)cc2)cc1` the figure was 4.26% (inactive); with `Oc1c(Cl)cc(Cl)c2cccnc12`, -7.26% (inactive); with `COc1cc(/C=C2\SC(=S)N(NS(=O)(=O)c3ccccc3)C2=O)cc(OC)c1OC`, 20% (inactive). With `O=C(CN1c2ccccc2Sc2ccccc21)NNC(=O)Nc1ccc(Cl)c(Cl)c1` the figure was 0.08% (inactive); with `CCn1c(NC(=O)c2cccs2)c(-c2cccs2)c(=O)c2ccccc21`, 27% (active); with `CC1(C)N=C(N)N=C(N)N1c1ccc(OCCCOc2ccccc2)c(Cl)c1`, -0.74% (inactive). With `Cc1ccc2nc(CSc3nnc(Cc4cccs4)n3C3CCCCC3)cc(=O)n2c1` the figure was 14.2% (inactive).

Regarding `Cc1nc2c(c3c1[nH]c1ccccc13)C(O)CC(C)(C)C2` (configuration not stated), the inhibition was 22.4% (inactive). As for `Cc1onc(-c2ccccc2Cl)c1C(=O)Nc1ccc(-c2cn3cccnc3n2)cc1`, the figure is 3.1% (inactive). For `O=C(CNC(=O)c1cccc(Br)c1)N/N=C/c1cc(Br)cc(Br)c1O`, the inhibition is 0.13% (inactive). As for `CCOc1cc(/C=N/O)ccc1OS(=O)(=O)c1ccc(C)cc1`, the figure is 13.6% (inactive).

Turning to `Cc1ccc2[nH]c(=O)c(CN(Cc3ccco3)S(=O)(=O)c3c(C)ccc4nsnc34)cc2c1`, the inhibition was 24.1% (active).

As to `Cc1[nH]n(-c2cccc(Cl)c2)c(=O)c1-c1ccc(Cl)cc1`, the inhibition is 27.2% (active). For the compound `NS(=O)(=O)c1ccc(CCn2c(=S)[nH]c3ccc(F)cc3c2=O)cc1`, the inhibition was -3.16% (inactive). As for `CCn1c2ccccc2c2nnc(SCC(=O)Nc3c(C)n(C)n(-c4ccccc4)c3=O)nc21`, the figure is 0.94% (inactive); as for `O=C(Cn1cnc([N+](=O)[O-])n1)N/N=C/c1ccccc1O`, 0.91% (inactive). With `CC(C)N(C)C1CCN(C(=O)Nc2ccc(Cl)c(Cl)c2)CC1` the figure was 6.97% (inactive). With `CC1(C)CC(=O)C(/C=N/n2c(C(F)(F)F)nc3ccccc3c2=O)=C(O)C1` the figure was 27.5% (active).

As to `O=C(COc1ncnc2ccccc12)N1CCN(S(=O)(=O)c2ccccc2)CC1`, the inhibition is 28.2% (active).

Take `O=C(Nc1ccccc1)c1ccc2nc(-c3ccco3)c(-c3ccco3)nc2c1`: the inhibition was 13.6% (inactive). As for `CCCCN1CNC(=S)N(CCc2ccccc2)C1`, the figure is 2.11% (inactive); as for `CC(C)Cc1nc2oc3c(=O)[nH]cnc3c2c2c1CCCC2`, -0.28% (inactive).

Turning to `N=C1/C(=C/c2coc3ccccc3c2=O)C(=O)N=C2SC(c3ccco3)=NN12`, the inhibition is 18.6% (inactive). With `O=c1[nH]c2ccc(Cl)cc2c(-c2ccccc2)c1N1CCOCC1` the figure was -3.98% (inactive); with `N=C1/C(=C\c2ccc(-c3cc(Cl)cc(Cl)c3)o2)C(=O)N=C2SC=C(c3ccccc3)N12`, -3.79% (inactive). Consider `Cc1ccc(N(CC(=O)NC(C)(C)C)C(=O)CS(=O)CC(=O)Nc2ccc3c(c2)OCO3)cc1` (configuration not stated), for which the inhibition was 8.92% (inactive). With `Cc1oc2c(C)c3oc(=O)c4c(c3cc2c1C)CCCC4` the figure was 4.09% (inactive); with `Oc1c(Br)cc2oc3c(c2c1CNCc1ccccc1)CCCC3`, 33.9% (active). With `CCOc1c(Cl)cnn(-c2ccc(C)cc2)c1=O` the figure was -0.82% (inactive); with `C=C1C(C(=O)Nc2cccc(OC)c2)C1C(=O)Nc1cccc(OC)c1` (configuration not stated), 4.96% (inactive). As for `Cc1cc(-c2nc3c4c5c(sc4[nH]c(=O)n3n2)CCC5)c(C)o1`, the figure is 27.1% (active); as for `Cc1ccc(S(=O)(=O)c2c(C)nn(C(C)(C)C)c2OC(=O)c2ccco2)cc1`, 27.3% (active). Take `O=C(O)CSc1cc(C(=O)c2ccccc2O)cn2c(=O)c3c(-c4ccccc4)csc3nc12`: the inhibition was 17.9% (inactive). With `O=C(N/N=C/c1cc(Cl)cc(Cl)c1O)c1ccncc1` the figure was 29.6% (inactive); with `CN1C(=O)c2ccc(C(=O)NCc3ccccc3)cc2C1=O`, 5.4% (inactive); with `CCn1nnnc1SCC(=O)Nc1ccc(OCc2ccccc2)cc1`, 7.63% (inactive). As for `Cc1ccc2nc(NC(=O)CSc3nncc(=O)n3N)sc2c1`, the figure is -3.78% (inactive).

Regarding `Cc1ccc(C)c2[nH]c(=O)c(CN(Cc3ccco3)S(=O)(=O)c3ccc4c(c3)OCCO4)cc12`, the inhibition was 11.6% (inactive). As for `O=C(CN1CCN(C(=O)c2cccc(F)c2)CC1)NC1CCCCC1`, the figure is -4.11% (inactive). With `Cc1cccc(CN2CCN(CCCc3ccccc3)CC2)c1` the figure was -1.11% (inactive); with `Nn1c(SCC(=O)Nc2cc(S(=O)(=O)N3CCOCC3)ccc2Cl)nnc1-c1cccnc1`, 6.37% (inactive).

With `Cc1ccc2nc(N=C(N)N)nc(C)c2c1`, the inhibition is 10.4% (inactive). As for `CCN(CC)S(=O)(=O)c1ccc(N/N=C/c2ccccc2OCC(=O)O)c([N+](=O)[O-])c1`, the figure is 11.3% (inactive); as for `O=C(O)C1CCN(C(=O)CSc2nc3ccccc3s2)CC1`, -1.91% (inactive). As to `Cc1nc(N)nc(-c2ccccc2O)n1`, the inhibition is 7.96% (inactive).

With `O=C1C2C3C=CC(C4CC34)C2C(=O)N1/N=C/c1ccc(-c2ccc([N+](=O)[O-])cc2)o1` (configuration not stated), the inhibition was 7.6% (inactive). With `O=C(COC(=O)c1cccs1)NC1CCCCC1`, the inhibition was 4.47% (inactive).

Regarding `COc1cc(/C=C/C(=O)O)cc(S(=O)(=O)Nc2ccc3nc(C)sc3c2)c1OC`, the inhibition is 3.42% (inactive).

As to `Cc1nn(-c2ccccc2)c(C)c1N`, the inhibition was -5.19% (inactive). As for `O=C(CSc1nnc(Cc2ccccc2)n1C1CCCCC1)N1CCOCC1`, the figure is 4.89% (inactive); as for `Cn1c(SCC(=O)N2CCOCC2)nnc1-c1ccc(NC(=O)c2ccccc2F)cc1`, 3.9% (inactive); as for `N#Cc1c(NC(=O)CSc2nnc(-c3ccccc3)o2)sc2c1CCCC2`, 21.3% (inactive). Turning to `NS(=O)(=O)c1ccc(N2N=C(c3ccc(Br)cc3)CC2c2ccc(F)cc2)cc1` (configuration not stated), the inhibition is 5.03% (inactive).

On to `CCCc1cc(=O)oc2c(C)c(O)c(CN3CCCCC3)cc12`, for which the inhibition is -4.01% (inactive).

With `C=CCOC(=O)C1=C[C@@H](c2coc3ccccc3c2=O)C[C@@H](OCc2ccc(CO)cc2)O1`, the inhibition was 6.22% (inactive). As for `Cc1ccc(N2C(=O)[C@@H]3C(C(=O)CN4C(=O)c5ccccc5C4=O)=NN[C@@H]3C2=O)c(C)c1`, the inhibition is 4.06% (inactive). With `c1ccc(CCCCNCC2COc3ccccc3O2)cc1` (configuration not stated) the figure was 0.11% (inactive). For the compound `O=C(CN1C(=O)/C(=C/c2ccccc2)SC1=S)NNC(=O)c1ccccc1O`, the inhibition was 6.33% (inactive). With `COc1ccc(C2OC(=O)CC2C(=O)NCc2ccc(Cl)cc2)cc1OC` (configuration not stated) the figure was -0.93% (inactive); with `CC(c1ccccc1)N1C(=O)/C(=C/c2ccncc2)SC1=S` (configuration not stated), -2.44% (inactive).

As for `CCn1ccnc1CN(C)Cc1nc(-c2cccc(Cl)c2)no1`, the inhibition is -7.75% (inactive). As for `Cc1nn(-c2cc(N3CCCC3)ccc2[N+](=O)[O-])c(=O)c2ccccc12`, the figure is 8.6% (inactive); as for `COc1ccc(S(=O)(=O)N2CCC(C(=O)Nc3ccc4c(c3)OCCO4)CC2)cc1OC`, 1.25% (inactive).

Consider `NNC(=O)c1ccc(O)cc1O`, for which the inhibition was 11.6% (inactive). With `O=c1cc(-c2ccccc2)c2cc(Cl)c(O)c(CN3CCOCC3)c2o1` the figure was 5.98% (inactive); with `CCc1nnc(NC(=O)CN2CCN(C(=O)c3ccccc3)CC2)s1`, 5.2% (inactive). With `O=C(O)CCc1ccc(-c2ccccc2)n1NC(=O)c1cccs1` the figure was 6.72% (inactive); with `NC(=O)c1ccc(-n2nnnc2SCC(=O)Nc2ccc(N3CCOCC3)c(Cl)c2)cc1`, -2.55% (inactive). As for `Cc1ccc(NC(=O)c2cc(-c3ccco3)on2)cc1C`, the figure is 3.16% (inactive). `O=C(NCc1cccs1)C1CCN(S(=O)(=O)N2CCCC2)CC1`: the inhibition was 4.08% (inactive). Regarding `Cc1ccc(OCc2ccc(C(=O)Nc3nc4ccccc4n3Cc3ccccc3)o2)c([N+](=O)[O-])c1`, the inhibition was 4.13% (inactive). Take `Cc1ccc(S(=O)(=O)NC(=O)NCCCCNC(=O)NS(=O)(=O)c2ccc(C)cc2)cc1`: the inhibition was 0.51% (inactive). For `Cn1nnnc1Sc1ccc([N+](=O)[O-])cc1Cl`, the inhibition was 4.02% (inactive). With `Cc1cc(Oc2cc(N)cc([N+](=O)[O-])c2)ccc1Cl`, the inhibition is 4.69% (inactive). With `O=C(NCc1cccs1)C1CCCN(S(=O)(=O)c2cccc3cccnc23)C1` (configuration not stated) the figure was 21.9% (inactive).

Consider `Cc1[nH]n(-c2cccc(Cl)c2)c(=O)c1-c1ccccc1`, for which the inhibition was 13.4% (inactive). In the case of `O=C(NCc1cccs1)C1CCC(CNS(=O)(=O)c2ccc(Br)s2)CC1` (configuration not stated), the inhibition is -4.74% (inactive). With `O=C(c1cnn2ccccc12)N1CCN(C2CCCCC2)CC1` the figure was 26.7% (active); with `CCC(C)Nc1nc(OC(C(F)(F)F)C(F)(F)F)nc(OC(C(F)(F)F)C(F)(F)F)n1` (configuration not stated), 9.34% (inactive).

Regarding `CCOCCc1nnc(NC(=O)Cc2ccccc2)s1`, the inhibition was 7.8% (inactive). As for `CCOc1ccc(C(=O)N/N=C(/C)C2C(=O)c3ccccc3C2=O)cc1`, the figure is 4.51% (inactive); as for `COc1cc(-c2nc3ccc4ccccc4c3c3c2CCC3)ccc1O`, 8.66% (inactive); as for `CCOc1cc(NS(=O)(=O)c2ccc(OC)cc2)c(OCC)cc1NC(=O)c1ccco1`, 1.99% (inactive). In the case of `COc1c(O)cc2c(c1O)C(=O)CC(c1ccccc1)O2` (configuration not stated), the inhibition is 4.17% (inactive). Take `CCc1cc2c(-c3ccccc3)cc(=O)oc2c(CN2CCOCC2)c1O`: the inhibition is 9.72% (inactive). For the compound `Cc1c(C(=O)OCc2ccccc2)[nH]c2c1C(=O)CC(c1ccco1)C2` (configuration not stated), the inhibition is 6.2% (inactive).

In general, inhibition refers to the relative decrease from the control value, in per cent.

The values are drawn from PubChem BioAssay AID1445 (SRMLSC, 2008).
